# Source: PubChem BioAssay AID602447 (National Center for Advancing Translational Sciences (NCATS), 2012)
# Inconclusive results are not listed. Active and inactive are the calls of the source. The rule behind the calls is not given here.
# Biological target: Beta-2 adrenergic receptor (Homo sapiens) (UniProt P07550)
# Experiment: qHTS for antagonists of the Thyroid Stimulation Hormone Receptor: Hit Validation with Beta-2 Adrenergic Receptor
# Settings: B2AR-expressing cells, cAMP HTRF, antagonist counterscreen; hits give high values
# Source text: The thyroid-stimulating hormone receptor (TSHR) is a member of the 7 trans-membrane-spanning receptor (7TMR) family of cell surface receptors. TSHR-mediated hyperthyroidism is important in thyroid pathology. The development of small molecule antagonists of TSHR may lead to therapeutic approaches for TSHR-mediated hyperthyroidism caused by constitutively activating mutations or stimulating auto-antibodies associated with Graves' disease. Graves' disease is the leading cause of hyperthyroidism and is caused by autoantibodies that stimulate TSHR (TsAbs) causing thyroid growth and unregulated overproduction of thyroid hormones and existing treatments have liabilities (agranulocytosis). In addition, TSHRs are known to be expressed in multiple extrathyroidal tissues including bone, brain, kidney, testis, fat and cells of the immune system but the role of the TSHR in these tissues is not clear. Therefore, TSHR antagonists/inverse agonists could be used as probes of extrathyroidal TSHR function. Finally, TSHR inverse agonists, which are a subclass of antagonists that inhibit agonist-independent (or basal or constitutive) TSHR signaling, could be used to inhibit TSH-independent signaling in patients with recurrent or metastatic thyroid cancer who are receiving thyroid hormone to suppress TSH. […]
# Chain of Beta-2 adrenergic receptor (Homo sapiens) (P07550 whole entry, looked up): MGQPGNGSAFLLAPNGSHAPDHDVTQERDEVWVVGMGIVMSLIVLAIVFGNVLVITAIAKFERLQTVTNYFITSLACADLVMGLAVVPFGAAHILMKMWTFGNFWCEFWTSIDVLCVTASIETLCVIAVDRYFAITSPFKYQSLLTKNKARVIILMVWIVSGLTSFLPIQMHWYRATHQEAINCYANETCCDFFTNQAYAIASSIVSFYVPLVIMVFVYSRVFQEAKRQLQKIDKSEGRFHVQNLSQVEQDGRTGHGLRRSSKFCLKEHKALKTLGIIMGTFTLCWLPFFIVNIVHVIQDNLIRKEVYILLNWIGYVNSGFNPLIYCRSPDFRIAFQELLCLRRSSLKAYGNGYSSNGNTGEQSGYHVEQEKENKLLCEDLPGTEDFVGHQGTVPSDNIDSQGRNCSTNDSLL
smiles,measurement,value
N#CC(C#N)=NNc1ccc(-n2ccc(C(F)(F)F)n2)cc1,max inhibition,91.9% (active)
